Measured values reported in PubChem BioAssay (NCATS).
Values joined by “and” are separate entries in the source; they are usually repeats but may differ in a detail not shown here. Identical values can stand only once. Records with an inconclusive call do not appear. A call without a number means that no potency is given here. Active and inactive are the calls of the source. Unless noted, calls follow the shape of the dose curve; as a rule, active = well fitted curve in the direction sought with a large enough effect; inconclusive = small, poorly fitted or top-dose-only effect, or another doubt; inactive = no such curve, though single readings can be large; an effect the other way counts as inactive or inconclusive.

Assays:
[1] = molecular target: Glucocorticoid receptor (Homo sapiens) (UniProt P04150); experiment: qHTS assay for small molecule agonists of glucocorticoid receptor signaling (AID 588532; active = well fitted curve in the direction sought with a large enough effect in the signal ratio, with a control signal flat; the % refers to the signal ratio); settings: HeLa MMTV-bla, beta-lactamase ratio, agonist, 18 h; activation: stronger effect = higher value, percent of dexamethasone control, DMSO zero
Method in brief: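 MMTV-bla HeLa, beta-lactamase reporter; medium with 1% charcoal/dextran-stripped FBS; cpds up to 92 uM, 18 h, 37 C; CCF4 readout 460/530 nm; Hill fit → EC50, efficacy vs 0.1 uM dexamethasone = 100%.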

[2] = qHTS assay for small molecule antagonists of peroxisome proliferator-activated receptor delta signaling (AID 588535; active = well fitted inhibition curve with a large enough effect in the signal ratio, with a control signal flat, not every such curve was filed as active; the % refers to the signal ratio;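 as to max response: cells co-treated with a PPAR-delta agonist as stimulator during compound exposure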); settings: HEK293T PPARd-UAS-bla, beta-lactamase FRET ratio, 18 h; 460 nm channel
Method in brief: (§1)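 Inhibition of PPAR-delta response element-driven beta-lactamase expression is measured in HEK293T cells exposed to a compound titration series for 18 hrs at 37 C. Half-maximal inhibition comes from Hill equation fitting.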

[3] = molecular target: Peroxisome proliferator-activated receptor delta (Homo sapiens) (UniProt Q03181); experiment: as above
Method in brief: as §1

[4] = molecular target: Peroxisome proliferator-activated receptor gamma (Homo sapiens) (UniProt P37231); experiment: qHTS assay for small molecule agonists of peroxisome proliferator-activated receptor gamma signaling (AID 588536; active = well fitted curve in the direction sought with a large enough effect in the signal ratio, with a control signal flat, not every such curve was filed as active; the % refers to the signal ratio)
Method in brief: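 This is an agonist-mode beta-lactamase reporter assay in HEK293 PPAR-gamma-UAS-bla cells with 1% charcoal/dextran FBS. Compound titrations ran 16 h at 37 C before CCF4 detection. EC50 and efficacy are Hill fits scaled to 2 uM rosiglitazone (100%) and DMSO basal.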

[5] = qHTS assay for small molecule agonists of retinoid X receptor alpha signaling (AID 588544; calls by dose curve); settings: HEK293T RXRa-UAS-bla, beta-lactamase reporter, 18 h; 530 nm emission
[6] = molecular target: Retinoic acid receptor RXR-alpha (Homo sapiens) (UniProt P19793); experiment: as above
[7] = molecular target: Thyroid hormone receptor beta (Homo sapiens) (UniProt P10828); experiment: qHTS assay for small molecule agonists of thyroid hormone receptor beta signaling (AID 588545; calls by dose curve)
Method in brief: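 Cells (2500/well) were seeded, incubated 4 hrs at 37 C, dosed with a compound series, incubated 18 hrs, loaded with CCF4 dye for 2 hrs at RT, then read for fluorescence. Data were scaled between DMSO (0%) and 10 nM T3 (100%).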

[8] = qHTS assay for small molecule antagonists of retinoid X receptor alpha signaling (AID 588546; active = well fitted inhibition curve with a large enough effect in the signal ratio, with a control signal flat, not every such curve was filed as active; the % refers to the signal ratio;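 also: cells stimulated with 9-cis-retinoic acid as agonist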); settings: HEK293T RXRa-UAS-bla, beta-lactamase ratio, antagonist mode; measured here: W530 green channel, cytotoxicity proxy
Method in brief: (§2)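 Beta-lactamase reporter inhibition, read as CCF4 fluorescence ratio (ex 405, em 460/530 nm) after 2 h at RT. HEK293T UAS-bla cells, 2500/well, were stimulated with 9-cis-RA at 500 or 100 nM final alongside test compound for 18 h at 37 C.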

[9] = molecular target: Retinoic acid receptor RXR-alpha (Homo sapiens) (UniProt P19793); experiment: as above; settings: HEK293T RXRa-UAS-bla, beta-lactamase ratio, antagonist mode
Method in brief: as §2

[10] = molecular target: Thyroid hormone receptor beta (Homo sapiens) (UniProt P10828); experiment: qHTS assay for small molecule antagonists of thyroid hormone receptor beta signaling (AID 588547; active = well fitted inhibition curve with a large enough effect in the signal ratio, with a control signal flat, not every such curve was filed as active; the % refers to the signal ratio;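 also: cells stimulated with 0.4 nM T3 agonist during compound exposure; series mostly up to about 77 µM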); settings: TR-UAS-bla HEK293, beta-lactamase ratio, antagonist mode, 18 h
Method in brief: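 TR-UAS-bla GripTite HEK293 cells in 2% charcoal/dextran FBS medium were preincubated 4 h at 37 C, given compound (0.59 nM to 92 uM) plus 0.4 nM T3 (final) for 18 h, then CCF4 for 2 h at RT; Hill fit gave IC50.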

[11] = molecular target: Voltage-gated inwardly rectifying potassium channel KCNH2 (Homo sapiens) (UniProt Q12809); experiment: qHTS Assay for Small Molecule Inhibitors of the Human hERG Channel Activity (AID 588834);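 also: lower thallium flux fluorescence means stronger hERG block; nearly all actives have a fitted effect of over 50% in size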; also: potency is read from the fitted curve at half-maximal effect
Method in brief: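 Thallium-flux (FluxOR) read-out on FDSS: fluorescence read 10 s before and 2 min after stimulation buffer. hERG-BacMam-transduced U2OS cells, compound exposure about 10 min. AC50 by standard Hill equation.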

[12] = molecular target: Luciferin 4-monooxygenase (Photinus pyralis) (UniProt P08659); experiment: Biochemical firefly luciferase enzyme assay for NPC (AID 624030);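 also: purified P. pyralis luciferase at 10 nM with luciferin and ATP substrate; series mostly up to about 59 µM; nearly all actives have a fitted effect of over 70% in size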
Method in brief: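 Counter-screen for direct inhibition of the luciferase enzyme by approved-drug library compounds, run at 10 nM enzyme in 50 mM Tris acetate (final). Luminescence was read within 5 min of enzyme-buffer addition and normalized to PTC124 versus DMSO (0%).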

[13] = S16 Schwann cell viability assay (CellTiter-Glo assay) (AID 624031); also: nearly all actives have a fitted effect of over 70% in size; also: potency is read from the fitted curve at half-maximal effect
Method in brief: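 CellTiter-Glo ATP luminescence counter-screen in untransfected S16 rat Schwann cells, 24h compound exposure at 37 degree Celsius after overnight seeding (500-750 cells/well); response scaled between cell-free wells and DMSO (0% activity), curves classed by r2 and magnitude.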

[14] = S16 Schwann cell PMP22 intronic element firefly luciferase assay (AID 624032); also: series mostly up to about 58 µM; nearly all actives have a fitted effect of over 30% in size
Method in brief: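 Rat S16 Schwann cells stably carrying a PMP22 intronic element-driven Fluc reporter were seeded overnight, then exposed to compounds for 24 h at 37 °C. Luminescence was normalized to PTC124 (positive control) and DMSO (0% activity).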

[15] = S16 Schwann cell PMP22 intronic element beta-lactamase assay (AID 624044; calls by dose curve; also: nearly all actives have a fitted effect of over 15% in size)
Method in brief: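 Beta-lactamase reporter under a PMP22 intronic regulatory element in stable S16 rat Schwann cells; 24 h compound exposure. 460 nm blue signal normalized between DMSO (0%) and potassium clavulanate, with 535 nm FRET tracking viability; curves classed by r2 and response.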

Sequence of Luciferin 4-monooxygenase (Photinus pyralis) (P08659 whole entry, looked up): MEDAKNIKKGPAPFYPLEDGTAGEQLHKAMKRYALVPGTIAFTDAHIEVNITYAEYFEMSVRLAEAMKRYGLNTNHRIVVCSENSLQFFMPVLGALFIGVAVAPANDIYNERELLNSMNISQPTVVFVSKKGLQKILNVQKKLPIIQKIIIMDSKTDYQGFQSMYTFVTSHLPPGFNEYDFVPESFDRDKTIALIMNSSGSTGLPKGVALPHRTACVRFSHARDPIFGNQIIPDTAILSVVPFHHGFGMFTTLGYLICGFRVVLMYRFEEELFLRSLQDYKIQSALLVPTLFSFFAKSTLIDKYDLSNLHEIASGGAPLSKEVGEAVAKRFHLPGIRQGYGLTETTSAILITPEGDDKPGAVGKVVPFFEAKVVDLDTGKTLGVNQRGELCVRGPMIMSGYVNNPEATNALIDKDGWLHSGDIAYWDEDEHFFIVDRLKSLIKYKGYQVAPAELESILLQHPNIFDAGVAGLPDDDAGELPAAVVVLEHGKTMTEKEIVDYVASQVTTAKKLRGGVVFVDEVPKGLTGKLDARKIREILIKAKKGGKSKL
Sequence of Voltage-gated inwardly rectifying potassium channel KCNH2 (Homo sapiens) (Q12809 whole entry, looked up): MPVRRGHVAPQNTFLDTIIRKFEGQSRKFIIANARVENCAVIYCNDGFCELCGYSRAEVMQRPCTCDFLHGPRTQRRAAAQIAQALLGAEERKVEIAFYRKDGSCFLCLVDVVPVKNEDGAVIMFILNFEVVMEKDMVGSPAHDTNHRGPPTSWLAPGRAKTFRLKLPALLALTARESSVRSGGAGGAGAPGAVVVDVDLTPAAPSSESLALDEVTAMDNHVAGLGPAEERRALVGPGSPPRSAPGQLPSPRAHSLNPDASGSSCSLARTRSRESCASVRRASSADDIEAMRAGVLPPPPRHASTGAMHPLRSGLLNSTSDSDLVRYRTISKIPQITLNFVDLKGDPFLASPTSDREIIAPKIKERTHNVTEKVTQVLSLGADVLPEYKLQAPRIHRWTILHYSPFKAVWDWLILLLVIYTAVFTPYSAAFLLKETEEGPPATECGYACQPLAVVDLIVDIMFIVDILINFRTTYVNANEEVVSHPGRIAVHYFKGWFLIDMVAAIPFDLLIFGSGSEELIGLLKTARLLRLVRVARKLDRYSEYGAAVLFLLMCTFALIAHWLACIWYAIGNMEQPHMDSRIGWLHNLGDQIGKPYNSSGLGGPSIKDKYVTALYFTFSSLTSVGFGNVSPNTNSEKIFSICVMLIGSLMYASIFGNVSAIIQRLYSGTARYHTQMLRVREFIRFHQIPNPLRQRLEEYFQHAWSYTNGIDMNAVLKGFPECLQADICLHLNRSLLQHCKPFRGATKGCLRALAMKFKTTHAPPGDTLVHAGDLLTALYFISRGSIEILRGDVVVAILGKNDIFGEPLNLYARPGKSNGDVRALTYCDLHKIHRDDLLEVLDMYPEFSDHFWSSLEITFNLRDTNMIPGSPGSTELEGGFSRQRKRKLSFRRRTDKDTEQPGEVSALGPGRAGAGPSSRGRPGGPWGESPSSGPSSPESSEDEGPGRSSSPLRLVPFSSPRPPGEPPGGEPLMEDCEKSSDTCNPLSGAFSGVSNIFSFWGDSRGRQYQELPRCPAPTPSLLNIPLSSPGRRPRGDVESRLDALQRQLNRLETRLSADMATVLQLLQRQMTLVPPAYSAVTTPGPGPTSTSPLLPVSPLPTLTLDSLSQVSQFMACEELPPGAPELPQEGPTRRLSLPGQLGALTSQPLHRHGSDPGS
Sequence of Retinoic acid receptor RXR-alpha (Homo sapiens) (P19793 whole entry, looked up): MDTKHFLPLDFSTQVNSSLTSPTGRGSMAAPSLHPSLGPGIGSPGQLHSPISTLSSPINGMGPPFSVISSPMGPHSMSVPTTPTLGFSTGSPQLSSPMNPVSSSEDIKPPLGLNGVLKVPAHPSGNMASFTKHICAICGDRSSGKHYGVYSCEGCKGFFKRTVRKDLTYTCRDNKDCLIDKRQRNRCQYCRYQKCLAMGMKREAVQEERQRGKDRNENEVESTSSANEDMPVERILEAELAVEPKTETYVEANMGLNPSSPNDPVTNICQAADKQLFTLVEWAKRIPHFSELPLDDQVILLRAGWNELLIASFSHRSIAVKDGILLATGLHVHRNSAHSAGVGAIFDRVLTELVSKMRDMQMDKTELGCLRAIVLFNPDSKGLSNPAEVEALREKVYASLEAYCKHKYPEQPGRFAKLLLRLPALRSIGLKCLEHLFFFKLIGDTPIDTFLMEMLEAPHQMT
Sequence of Thyroid hormone receptor beta (Homo sapiens) (P10828 whole entry, looked up): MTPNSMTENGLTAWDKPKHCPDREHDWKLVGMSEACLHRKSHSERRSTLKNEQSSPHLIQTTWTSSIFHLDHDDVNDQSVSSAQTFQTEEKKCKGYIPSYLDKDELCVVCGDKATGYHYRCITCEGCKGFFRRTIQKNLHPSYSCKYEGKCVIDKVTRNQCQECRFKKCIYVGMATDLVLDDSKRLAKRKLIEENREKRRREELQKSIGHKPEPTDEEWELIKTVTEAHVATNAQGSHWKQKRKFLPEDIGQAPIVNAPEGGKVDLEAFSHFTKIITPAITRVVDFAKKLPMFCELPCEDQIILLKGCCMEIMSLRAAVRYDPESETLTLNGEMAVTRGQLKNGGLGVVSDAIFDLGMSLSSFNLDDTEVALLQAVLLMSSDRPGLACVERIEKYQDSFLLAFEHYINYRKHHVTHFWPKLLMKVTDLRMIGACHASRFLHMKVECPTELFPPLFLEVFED
Sequence of Peroxisome proliferator-activated receptor gamma (Homo sapiens) (P37231 whole entry, looked up): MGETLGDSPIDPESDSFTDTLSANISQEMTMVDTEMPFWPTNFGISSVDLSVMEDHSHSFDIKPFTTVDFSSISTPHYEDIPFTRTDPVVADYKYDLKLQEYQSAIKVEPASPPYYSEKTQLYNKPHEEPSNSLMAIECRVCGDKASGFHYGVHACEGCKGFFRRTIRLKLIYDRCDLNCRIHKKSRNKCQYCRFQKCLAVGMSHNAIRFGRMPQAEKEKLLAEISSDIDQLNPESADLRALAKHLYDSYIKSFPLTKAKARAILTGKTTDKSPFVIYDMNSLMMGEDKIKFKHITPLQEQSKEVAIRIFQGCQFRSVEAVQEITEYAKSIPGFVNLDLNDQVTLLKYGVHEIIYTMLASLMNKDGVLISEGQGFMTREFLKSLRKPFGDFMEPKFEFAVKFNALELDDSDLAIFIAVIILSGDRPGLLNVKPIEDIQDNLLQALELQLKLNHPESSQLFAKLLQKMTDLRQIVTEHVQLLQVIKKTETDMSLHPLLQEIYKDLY
Sequence of Glucocorticoid receptor (Homo sapiens) (P04150 whole entry, looked up): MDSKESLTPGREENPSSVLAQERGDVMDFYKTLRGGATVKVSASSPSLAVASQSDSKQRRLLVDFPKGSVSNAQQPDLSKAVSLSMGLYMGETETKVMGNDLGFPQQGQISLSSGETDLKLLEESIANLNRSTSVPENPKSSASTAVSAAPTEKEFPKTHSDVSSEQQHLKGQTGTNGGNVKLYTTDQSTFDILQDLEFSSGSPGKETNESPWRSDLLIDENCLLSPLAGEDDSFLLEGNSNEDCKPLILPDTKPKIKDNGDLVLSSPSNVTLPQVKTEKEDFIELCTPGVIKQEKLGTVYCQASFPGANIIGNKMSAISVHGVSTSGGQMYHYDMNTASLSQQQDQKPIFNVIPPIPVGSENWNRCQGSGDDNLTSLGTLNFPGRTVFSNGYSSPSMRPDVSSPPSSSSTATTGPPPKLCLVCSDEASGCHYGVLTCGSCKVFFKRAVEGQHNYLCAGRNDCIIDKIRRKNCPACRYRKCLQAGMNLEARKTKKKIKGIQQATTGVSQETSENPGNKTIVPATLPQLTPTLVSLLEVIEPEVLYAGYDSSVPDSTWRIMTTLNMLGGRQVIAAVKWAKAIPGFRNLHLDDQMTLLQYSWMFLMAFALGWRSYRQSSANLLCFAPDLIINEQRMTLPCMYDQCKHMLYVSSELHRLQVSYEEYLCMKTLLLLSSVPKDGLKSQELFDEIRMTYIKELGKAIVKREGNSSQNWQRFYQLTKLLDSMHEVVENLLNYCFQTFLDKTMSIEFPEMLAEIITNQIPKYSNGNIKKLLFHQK
Sequence of Peroxisome proliferator-activated receptor delta (Homo sapiens) (Q03181 whole entry, looked up): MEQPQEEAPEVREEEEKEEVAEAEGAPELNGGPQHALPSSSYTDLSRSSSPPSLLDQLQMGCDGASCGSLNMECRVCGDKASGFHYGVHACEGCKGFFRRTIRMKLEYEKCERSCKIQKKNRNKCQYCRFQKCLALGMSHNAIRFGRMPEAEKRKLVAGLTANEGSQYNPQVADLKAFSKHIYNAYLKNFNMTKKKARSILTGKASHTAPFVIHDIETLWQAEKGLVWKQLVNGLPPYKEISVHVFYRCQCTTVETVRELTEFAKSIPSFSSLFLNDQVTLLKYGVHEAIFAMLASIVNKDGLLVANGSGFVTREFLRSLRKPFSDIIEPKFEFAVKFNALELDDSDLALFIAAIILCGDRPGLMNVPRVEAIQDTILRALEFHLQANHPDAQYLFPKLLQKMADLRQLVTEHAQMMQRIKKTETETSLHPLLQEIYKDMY

COc1ccc(CN(CCN(C)C)c2ccccn2)cc1
activation [1]: -0.651% (inactive)
max response [2]: 15.1%
outcome [3]: inactive
outcome [4]: inactive
max response [5]: 16.3%
outcome [6]: inactive
Potency [7]: inactive
max response [8]: 1.42%
max response [9]: 2.77% (inactive)
activity change % (negative = inhibition) [10]: -10.9% (inactive)
Potency [11]: 12.6 µM (active) and 14.1 µM (active) and 8.91 µM (active)
Potency [12]: inactive
Potency [13]: inactive
Potency [14]: inactive

CN(C)C(=O)Oc1cccc([N+](C)(C)C)c1
Potency [12]: inactive
Potency [13]: inactive
Potency [14]: inactive

CCCC(C(=O)OCCN(CC)CC)(c1ccccc1)c1ccccc1
Potency [11]: 11.2 µM (active) and 10 µM (active)
Potency [12]: inactive
Potency [14]: inactive
Potency [15]: inactive

COc1ccc([C@@H]2Sc3ccccc3N(CCN(C)C)C(=O)[C@@H]2OC(C)=O)cc1
Potency [12]: inactive
Potency [13]: inactive
Potency [14]: inactive

COC(=O)[C@@H](N)Cc1ccc(O)c(O)c1
Potency [11]: inactive
Potency [12]: inactive
Potency [14]: inactive
Potency [15]: inactive

CCc1cccc(N(C)C(N)=Nc2cccc3ccccc23)c1
Potency [12]: inactive
Potency [13]: inactive
Potency [14]: inactive

FC(F)(F)c1ccccc1-n1ccnc1
Potency [11]: inactive
Potency [12]: inactive
Potency [13]: inactive
Potency [14]: inactive
Potency [15]: inactive

CNCCCN1c2ccccc2CCc2ccccc21
Potency [12]: inactive

CN(C)C(=O)Oc1ccc[n+](C)c1
Potency [11]: inactive
Potency [12]: inactive
Potency [14]: inactive

CCC(=O)c1ccc2c(c1)N(CCCN(C)C)c1ccccc1S2
Potency [12]: inactive

NC1=NCC2c3ccccc3Cc3ccccc3N12 (stereo not given)
Potency [12]: inactive
Potency [13]: inactive
Potency [14]: inactive

CC(C(=O)O)c1ccc(CC2CCCC2=O)cc1 (stereo not given)
Potency [11]: inactive
Potency [12]: inactive
Potency [14]: inactive
Potency [15]: inactive

Cc1nc2sccn2c(=O)c1CCN1CCC(=C(c2ccc(F)cc2)c2ccc(F)cc2)CC1
Potency [11]: 70.8 nM (active)
Potency [12]: inactive
Potency [13]: inactive
Potency [15]: inactive

c1cnc(N2CCN(Cc3ccc4c(c3)OCO4)CC2)nc1
Potency [11]: inactive
Potency [12]: inactive
Potency [13]: inactive
Potency [14]: inactive
Potency [15]: inactive

CN(C)CCOC(=O)COc1ccc(Cl)cc1
Potency [12]: inactive
Potency [13]: inactive
Potency [14]: inactive

NC/C=C/C(=O)O
Potency [12]: inactive
Potency [13]: inactive
Potency [14]: inactive

OCCN1CCN(CC/C=C2/c3ccccc3Sc3ccc(C(F)(F)F)cc32)CC1
Potency [11]: 2.82 µM (active) and 501 nM (active)
Potency [12]: inactive
Potency [13]: 22.8 µM (active)
Potency [15]: inactive

CCN(CC)CCNC(=O)c1ccc(NC(C)=O)cc1
Potency [12]: inactive
Potency [13]: inactive
Potency [14]: inactive

CN(C)CC/C=C1\c2ccccc2COc2ccccc21
Potency [12]: inactive

CN(C)CC[C@@H](c1ccc(Br)cc1)c1ccccn1
Potency [12]: inactive
Potency [14]: inactive

NC(=O)c1cn(Cc2c(F)cccc2F)nn1
Potency [12]: inactive
Potency [13]: inactive
Potency [14]: inactive

C[C@]12CCC(=O)C=C1CC[C@@H]1[C@@H]2CC[C@@]2(C)[C@H]1CC[C@]2(O)C(=O)CO
Potency [12]: inactive
Potency [13]: inactive
Potency [14]: inactive
